For orientation: viability means a read-out of living cells in per cent, often relative to untreated cells. As a reminder, the inhibition is the relative decrease from the control value, in per cent. In general, AC50 refers to the midpoint of the concentration-response curve, whichever way the signal moves.

Molecules are shown by their SMILES. Where “and” joins values, the source holds several entries; their conditions need not be identical. Identical values can stand only once. Inconclusive results are not listed. For part of these data: Results with a measured potency or affinity are listed apart. Calls of active or inactive are those of the source.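 Rule for the calls, unless noted: active = compounds whose cell count with miR-34 switched on is under 0.7 times the count with it off; inactive = the rest.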

Experiment [1] is described as follows: P. berghei load reduction in hepatocytes – cell-based, HepG2, luciferase luminescence, HepG2 viability, primary screen (AID 624349; in the data active = parasite load remaining mostly below about 12%, no sharp cut-off; inactive = mostly above about 10%;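 note: 100% = mean of DMSO negative control wells on the same plate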). The note with it: P. berghei liver stage in HepG2, luciferase luminescence, concentration not given here; parasite load remaining: stronger effect = lower value; viability: measured here: HepG2 viability without parasites.
The target in experiment [2] is 6-phosphogluconate dehydrogenase, decarboxylating (Homo sapiens) (UniProt P52209). The experiment is described as follows: inhibition of human phosphogluconate dehydrogenase – biochemical, recombinant enzyme, NADPH absorbance, primary screen (AID 1159550;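 active = at least 20% inhibition of 6-phosphogluconate dehydrogenase activity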). The conditions noted are these: recombinant 6PGD, NADPH absorbance 341 nm; at 10 µM; stronger effect = higher value.
Sequence of 6-phosphogluconate dehydrogenase, decarboxylating (Homo sapiens) (P52209 whole entry, looked up): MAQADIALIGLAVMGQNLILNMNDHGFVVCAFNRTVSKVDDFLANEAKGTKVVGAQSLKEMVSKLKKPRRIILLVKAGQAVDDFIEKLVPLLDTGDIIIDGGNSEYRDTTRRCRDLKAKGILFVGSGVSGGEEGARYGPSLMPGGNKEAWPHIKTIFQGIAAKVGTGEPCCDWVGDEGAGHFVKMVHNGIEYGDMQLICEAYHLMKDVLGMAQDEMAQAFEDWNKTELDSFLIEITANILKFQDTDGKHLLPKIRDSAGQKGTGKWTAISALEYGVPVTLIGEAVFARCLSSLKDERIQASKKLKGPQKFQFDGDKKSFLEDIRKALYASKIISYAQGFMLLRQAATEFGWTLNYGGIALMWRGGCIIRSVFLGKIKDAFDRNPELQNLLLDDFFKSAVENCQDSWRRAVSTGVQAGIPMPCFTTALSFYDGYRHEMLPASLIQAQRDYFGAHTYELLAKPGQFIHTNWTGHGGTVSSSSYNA
The nature of experiment [3]: viability loss in pontine glioma line – cell-based, SU-DIPG-XIII, MIPE4.0, CellTiter-Glo, qHTS, dose response (AID 1347061; cut-off not given, nearly all actives have AC50 up to about 37 µM;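 note: cells exposed to compound for 48 hours before readout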). The conditions noted are these: CellTiter-Glo ATP luminescence. (In general: In ATP-based viability assays light output follows the ATP content of the culture.)
The nature of experiment [4]: viability loss in pontine glioma line – cell-based, SU-DIPG-IV, MIPE4.0, CellTiter-Glo, qHTS, dose response (AID 1347063; cut-off not given, nearly all actives have AC50 up to about 30 µM;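 note: compound exposure lasted 48 hours before the viability readout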). The note with it: CellTiter-Glo ATP luminescence.
The nature of experiment [5]: viability loss in pontine glioma line – cell-based, SU-DIPG-XXV, MIPE5.0, CellTiter-Glo, qHTS, dose response (AID 1347065; cut-off not given, nearly all actives have AC50 up to about 26 µM;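 note: cells exposed to compound for 48 hours before ATP readout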). The note with it: CellTiter-Glo ATP luminescence.
The nature of experiment [6]: growth inhibition of DIPG cells – cell-based, MIPE5.0 library, qHTS (AID 1347068; cut-off not given, nearly all actives have IC50 up to about 30 µM). The note with it: SU-DIPG-XXV viability. A general note: qHTS replaces the single test concentration by a dilution series.
Experiment [7] is described as follows: viability loss with induced miR-34 in A549 – imaging, A549 dox-inducible miR-34, nuclei and caspase counts, primary screen (AID 1347080). The conditions noted are these: A549 miR-34 inducible, Hoechst nuclei count, 48 h.
Experiment [8] addresses Mitogen-activated protein kinase 7 (Homo sapiens) (UniProt Q13164). The experiment is described as follows: Gal4-ERK5 driven luciferase induction – cell-based, HTS, primary screen (AID 1508626;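 active = luciferase signal above three times the same-plate solvent-only control wells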;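 note: luciferase driven by Gal4-ERK5 fusion binding five Gal4 sites before minimal TATA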). The conditions noted are these: HeLa Gal4-ERK5 transactivation, 18 h, at 5 µM, stronger effect = higher value.
Experiment [9] in a line: compounds altering viability of human ES cells (AID 493140; call rule not given here;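 note: cells exposed to compounds for four days before counting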). The conditions noted are these: human embryonic stem cell survival screen; stronger effect = higher value.
Experiment [10] can be described thus: MELAS cybrid and Rieske KO viability enhancers – cell-based, MELAS cybrids, Rieske KO mouse fibroblasts, CellTiter-Glo, primary screen (AID 1508586;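 active = mean z-score across replicates of 1.96 or higher in either the MELAS or the Rieske mutant cell line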;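 note: z relative to plate mean and SD of compound and empty wells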). The note with it: low glucose.
Experiment [11] is described as follows: compounds altering circadian rhythm period length – cell-based, LOPAC library, luminescence reporter (AID 2774; call rule not given here;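 note: values are relative to mean of DMSO wells on each plate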). The note with it: circadian reporter cells, at 7 µM, actives lie on both sides.
Experiment [12] has as its system Hepatitis C virus NS3 helicase. The experiment is described as follows: blockers of NS3h binding to ssDNA – biochemical, fluorescence polarization, LOPAC1280 library, primary screen (AID 687035; in the data active = inhibition above about 37%). The conditions noted are these: Purified HCV NS3 helicase, Cy5-dT15 ssDNA binding fluorescence polarization; stronger effect = higher value; concentration not given here. On the technique in general: In fluorescence polarisation assays a small probe gives low polarisation when free and higher when bound to something large.

A short description of experiment [13]: compounds altering Cy5-DNA-NS3h complex signal – biochemical, LOPAC1280, artefact control for HCV NS3 helicase inhibitor project (AID 687037; call rule not given here). The note with it: Cy5-DNA-NS3h complex fluorescence interference counterscreen.
Experiment [14] can be described thus: blockers of cellular phospholipid synthesis – cell-based, LOPAC library, screen 4, primary screen (AID 1347384; call rule not given here). The conditions noted are these: animal cells, phospholipid biosynthesis inhibition screen; at 10 µM.
Experiment [15] can be described thus: galactose survival enhancers in mitochondrial complex I cybrids – cell-based, galactose medium, ATP luminescence, primary screen (AID 1645843;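 active = z-score of at least 1.8 in each of two replicates, scored against plate mean and spread of sample wells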;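 note: positive z means more ATP and so rescue of galactose-driven cybrid death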). The note with it: complex I mutant cybrid cells, 72 h, stronger effect = higher value.
For experiment [16], the target named is ATP-dependent translocase ABCB1 (Homo sapiens) (UniProt P08183). The experiment is described as follows: P-glycoprotein substrate transport blockade – cell-based (AID 377; in the data active = fluorescence slope change above about 50%). The conditions noted are these: MDR1-expressing cells, fluorescent substrate accumulation slope; stronger effect = higher value; concentration not given here.
Sequence of ATP-dependent translocase ABCB1 (Homo sapiens) (P08183 whole entry, looked up): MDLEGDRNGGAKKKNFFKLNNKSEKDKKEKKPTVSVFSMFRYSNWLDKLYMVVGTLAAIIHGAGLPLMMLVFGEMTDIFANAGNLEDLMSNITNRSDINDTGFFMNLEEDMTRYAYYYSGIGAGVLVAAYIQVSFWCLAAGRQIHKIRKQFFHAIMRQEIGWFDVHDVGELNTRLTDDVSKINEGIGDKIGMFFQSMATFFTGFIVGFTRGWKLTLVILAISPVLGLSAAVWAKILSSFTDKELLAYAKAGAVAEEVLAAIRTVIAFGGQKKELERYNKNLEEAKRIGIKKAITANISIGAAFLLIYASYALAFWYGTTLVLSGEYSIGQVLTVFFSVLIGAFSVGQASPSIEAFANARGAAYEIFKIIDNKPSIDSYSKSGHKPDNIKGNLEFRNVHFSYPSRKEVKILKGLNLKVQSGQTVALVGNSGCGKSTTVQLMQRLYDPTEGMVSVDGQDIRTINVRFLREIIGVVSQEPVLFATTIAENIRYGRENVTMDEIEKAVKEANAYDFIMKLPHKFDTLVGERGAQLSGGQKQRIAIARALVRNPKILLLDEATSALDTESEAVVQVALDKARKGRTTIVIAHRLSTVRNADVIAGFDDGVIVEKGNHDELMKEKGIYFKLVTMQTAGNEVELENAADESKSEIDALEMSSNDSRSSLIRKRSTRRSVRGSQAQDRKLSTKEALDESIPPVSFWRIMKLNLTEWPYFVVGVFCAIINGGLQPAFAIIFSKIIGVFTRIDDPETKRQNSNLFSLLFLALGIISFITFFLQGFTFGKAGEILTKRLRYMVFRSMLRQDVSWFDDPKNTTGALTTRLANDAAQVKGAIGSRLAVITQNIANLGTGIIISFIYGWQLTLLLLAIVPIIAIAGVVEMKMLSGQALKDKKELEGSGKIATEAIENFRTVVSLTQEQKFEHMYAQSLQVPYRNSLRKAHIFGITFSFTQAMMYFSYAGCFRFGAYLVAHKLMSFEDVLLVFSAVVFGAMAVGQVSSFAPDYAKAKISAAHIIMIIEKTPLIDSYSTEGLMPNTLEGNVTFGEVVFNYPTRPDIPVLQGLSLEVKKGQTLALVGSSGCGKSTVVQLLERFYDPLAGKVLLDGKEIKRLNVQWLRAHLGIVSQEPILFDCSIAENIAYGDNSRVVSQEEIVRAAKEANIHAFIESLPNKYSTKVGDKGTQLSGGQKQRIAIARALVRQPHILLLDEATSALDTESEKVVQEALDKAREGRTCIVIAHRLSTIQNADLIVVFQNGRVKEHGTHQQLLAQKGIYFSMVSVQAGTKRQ
The nature of experiment [17]: blockers of polyQ-driven CASP3 activation – cell-based (AID 1583). The note with it: polyglutamine-induced caspase-3 activation, cell assay; stronger effect = higher value;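 tested at 10 µM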.
Experiment [18] can be described thus: yeast 75Q aggregation reduction – 75Q-TubU reporter (AID 1593). The conditions noted are these: Yeast 75Q polyglutamine aggregation reporter.
A short description of experiment [19]: restoration of touch response, mutant HTT neurons – whole organism, C. elegans mechanosensory neurons, N-terminal huntingtin (AID 1599). The conditions noted are these: C. elegans polyQ-huntingtin mechanosensory neurons, stronger effect = higher value.
A short description of experiment [20]: blockers of cytochrome c efflux from mitochondria – biochemical, purified mitochondria (AID 1603).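 Note: mouse liver mitochondria challenged with calcium chloride; signal normalized to the plate average as 100%.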 The note with it: stronger effect = lower value.
Experiment [21] can be described thus: polyglutamine aggregate formation blockers (AID 1604). The conditions noted are these: polyglutamine-induced protein aggregation inhibition assay; stronger effect = higher value; tested at 2.5 µM.
The nature of experiment [22]: glutamate transport activators, MN-1 cells, MN-1 cell line (AID 1612).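 Note: tested at 1 µM final; 0% = mean of DMSO vehicle wells on each plate; positive means more glutamate uptake than control and negative means less.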 The conditions noted are these: MN-1 motor neuron cells, stronger effect = higher value.
A short description of experiment [23]: GFP-Q80 aggregate reduction, neuronal-like cells, cell-based, NGF-treated PC12, GFPQ80 (AID 1614).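 Note: lower means fewer inclusions and 0 means no inclusions at all.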 The conditions noted are these: PC12 NGF-treated GFP-polyQ80 inclusion reduction.
The nature of experiment [24]: 75Q-TubH aggregate inhibition, S. cerevisiae, yeast (AID 1616). The note with it: S. cerevisiae 75Q-TubH polyglutamine aggregation suppression; stronger effect = higher value.
Experiment [25] has as its target NAD(+) hydrolase SARM1 (Homo sapiens) (UniProt Q6SZW1). Put plainly: blocking NAD cleavage by SARM1 SAM-TIR – cell lysate, NAD-Glo luminescence (AID 1508614;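 active = compound whose remaining NAD level is above about 45 nM, limit read from the data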;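 note: higher remaining NAD means stronger inhibition of SARM1 NADase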). The conditions noted are these: SAM-TIR HEK293T lysate NADase, at 1 µM, stronger effect = higher value.
Setting [26] is: stronger effect = lower value, cell number ratio, induced over uninduced.
[27] abbreviates: measured here: relative caspase fold change +Dox/-Dox.
The mark [28] stands for this setting: measured here: total cells with miR-34 induction, stronger effect = lower value.
Setting [29] is: measured here: total cells without miR-34 induction.
[30] abbreviates: MELAS cybrid survival, CellTiter-Glo 48 h, stronger effect = higher value.
[31] abbreviates: Rieske KO mouse fibroblast survival, CellTiter-Glo 72 h.

Sequence of Mitogen-activated protein kinase 7 (Homo sapiens) (Q13164 whole entry, looked up, the tested form may be a part): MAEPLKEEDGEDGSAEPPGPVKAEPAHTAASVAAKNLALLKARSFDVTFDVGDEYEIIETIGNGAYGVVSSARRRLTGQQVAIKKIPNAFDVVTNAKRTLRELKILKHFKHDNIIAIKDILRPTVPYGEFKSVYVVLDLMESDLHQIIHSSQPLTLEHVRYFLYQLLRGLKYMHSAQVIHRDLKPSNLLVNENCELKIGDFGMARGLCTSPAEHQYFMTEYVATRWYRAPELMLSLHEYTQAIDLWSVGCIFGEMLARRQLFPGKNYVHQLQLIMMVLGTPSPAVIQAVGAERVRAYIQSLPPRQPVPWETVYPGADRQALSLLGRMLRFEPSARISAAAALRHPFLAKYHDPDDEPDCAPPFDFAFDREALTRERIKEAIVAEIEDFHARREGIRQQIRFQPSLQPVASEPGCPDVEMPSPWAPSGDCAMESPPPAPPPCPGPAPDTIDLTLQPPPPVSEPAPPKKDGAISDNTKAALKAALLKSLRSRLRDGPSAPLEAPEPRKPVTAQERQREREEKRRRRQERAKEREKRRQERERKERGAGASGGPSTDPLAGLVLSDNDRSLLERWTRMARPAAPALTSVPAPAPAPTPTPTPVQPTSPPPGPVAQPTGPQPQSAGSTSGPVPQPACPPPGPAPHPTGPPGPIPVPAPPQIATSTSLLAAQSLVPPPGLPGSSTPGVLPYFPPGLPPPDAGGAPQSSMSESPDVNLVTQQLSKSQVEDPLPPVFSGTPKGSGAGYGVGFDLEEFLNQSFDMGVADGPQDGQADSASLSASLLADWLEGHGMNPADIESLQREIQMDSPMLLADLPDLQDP
Sequence of NAD(+) hydrolase SARM1 (Homo sapiens) (Q6SZW1 whole entry, looked up): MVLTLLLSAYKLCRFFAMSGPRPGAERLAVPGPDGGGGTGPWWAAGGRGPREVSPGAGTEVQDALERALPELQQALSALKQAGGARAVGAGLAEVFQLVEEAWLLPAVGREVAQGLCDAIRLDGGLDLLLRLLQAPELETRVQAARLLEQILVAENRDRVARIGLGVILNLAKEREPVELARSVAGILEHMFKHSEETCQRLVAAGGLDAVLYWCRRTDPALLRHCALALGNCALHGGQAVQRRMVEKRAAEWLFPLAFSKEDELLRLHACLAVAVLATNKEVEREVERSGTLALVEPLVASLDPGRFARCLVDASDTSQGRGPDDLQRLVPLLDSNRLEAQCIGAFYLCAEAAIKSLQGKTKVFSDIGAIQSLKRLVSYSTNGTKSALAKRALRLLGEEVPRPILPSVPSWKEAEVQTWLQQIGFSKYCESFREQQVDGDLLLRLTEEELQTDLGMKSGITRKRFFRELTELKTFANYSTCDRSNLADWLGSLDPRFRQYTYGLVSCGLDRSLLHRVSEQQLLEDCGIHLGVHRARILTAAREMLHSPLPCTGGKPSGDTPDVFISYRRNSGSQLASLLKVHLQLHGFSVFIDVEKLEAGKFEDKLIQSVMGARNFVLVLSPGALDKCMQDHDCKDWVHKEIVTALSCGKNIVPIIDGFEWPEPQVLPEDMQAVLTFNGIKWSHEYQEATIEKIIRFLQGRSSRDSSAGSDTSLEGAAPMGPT

Take `C[C@H]1[C@H](C)CC[C@]2(C(=O)O)CC[C@]3(C)C(=CC[C@@H]4[C@@]5(C)CC[C@H](O)C(C)(C)[C@@H]5CC[C@]43C)[C@H]12`: the parasite load remaining in experiment [1] is 32.3% (inactive). Besides, the viability in experiment [1] was 73.8%. For the same compound, the inhibition in experiment [2] is 14.7% (inactive). Also, the call in experiment [3] and in experiment [6] was inactive. For the same compound, the AC50 in experiment [4] is 42.9 µM (active); in experiment [5] it was 18.6 µM (active). In addition, the fold change is 0.941 (inactive) in experiment [7] (setting [26]) and 1.58 in experiment [7] (setting [27]). Besides, the cell count in experiment [7] (setting [28]) came out at 8760; in [7] (setting [29]), 9310. In experiment [8], the luciferase signal was 40 AU (inactive).
In the case of `C[C@H](CCC(=O)O)[C@H]1CC[C@H]2[C@@H]3CC[C@@H]4C[C@H](O)CC[C@]4(C)[C@H]3CC[C@]12C`, the survival in experiment [9] is 3.25 (inactive). In addition, in [1], the parasite load remaining was 106% (inactive). Further, the viability in experiment [1] was found to be 101%. For the same compound, the inhibition in [2] was 3.51% (inactive). For the same compound, the results for the fold change in [7] (setting [26]) and in experiment [7] (setting [27]) were 0.876 (inactive) and 1.28, respectively. Moreover, the values for the cell count in experiment [7] (setting [28]) and in [7] (setting [29]) were 8840 and 10100, respectively. For the same compound, the z-score in [10] (setting [30]) is 0.139 (inactive); in experiment [10] (setting [31]), -0.0326. In experiment [8], the luciferase signal was 76 AU (inactive).
As for `CSC(N)=NCCC[C@H](N)C(=O)O`, in experiment [11], the period change is 0.125 h (inactive). Also, the inhibition in experiment [12] is -3% (inactive); in experiment [2], -13.5% (inactive). For the same compound, the fluorescence ratio (interference) in experiment [13] was 1 (inactive). For the same compound, the fold change in [7] (setting [26]) is 1.1 (inactive) and 0.994 (inactive); in experiment [7] (setting [27]), 0.973 and 0.749. In addition, the cell count was 11000 and 6220 in experiment [7] (setting [28]); 10000 and 6260 in experiment [7] (setting [29]). Also, the outcome in experiment [14] was inactive. Also, the z-score in [15] is 0.215 (inactive).
For `O=C(N[C@@H](Cc1ccccc1)C(=O)CCl)OCc1ccccc1`, the period change in experiment [11] is -0.215 h (inactive). Further, the inhibition in [12] was 0% (inactive); in [2], 6.1% (inactive). Moreover, the fluorescence ratio (interference) in experiment [13] is 1 (inactive). Besides, the fold change is 1.3 (inactive) in experiment [7] (setting [26]) and 1.36 in experiment [7] (setting [27]). Also, the cell count in [7] (setting [28]) came out at 816; in experiment [7] (setting [29]) it was 626. Moreover, the result in [14] was inactive. For the same compound, the z-score in experiment [15] is -1.33 (inactive).
In the case of `CC(Oc1ccccc1)C(=O)N[C@@H]1C(=O)N2[C@@H]1SC(C)(C)[C@@H]2C(=O)O` (stereo not given in full), in [16], the fluorescence slope change was 56.9% (active). For the same compound, the inhibition in [17] is 11.2%; in [2], 1.89% (inactive). Also, the score in [18] was 1.4. This compound displayed a rescue above control in experiment [19] of -10.5. Further, the cytochrome c release ratio in [20] came out at 1.15. This compound also came in with an inhibition of aggregation in experiment [21] of 78.9%. In experiment [22], this compound came in with a glutamate uptake change of 10.6%. In [23], this compound registered an inclusion score of 2. In addition, in [24], the aggregation suppression score was found to be 1.29. For the same compound, the survival in experiment [9] was 7.92 (inactive). Further, the parasite load remaining in experiment [1] is 116% (inactive) and 55% (inactive). The viability in experiment [1] is 109% and 84.1%. Also, the fold change was 0.935 (inactive) and 0.907 (inactive) in [7] (setting [26]); 1.21 and 2.74 in [7] (setting [27]). Moreover, the cell count in [7] (setting [28]) was 8390 and 12400; in experiment [7] (setting [29]) it was 8980 and 13600. Besides, the z-score was -0.192 (inactive) in experiment [10] (setting [30]) and -0.917 in experiment [10] (setting [31]). Besides, the remaining NAD in [25] is 10 nM (inactive). The luciferase signal in experiment [8] is 36 AU (inactive).
Regarding `CCOc1nc2cccc(C(=O)OC(C)OC(=O)OC3CCCCC3)c2n1Cc1ccc(-c2ccccc2-c2nn[nH]n2)cc1` (stereo not given), in experiment [1], the parasite load remaining is 137% (inactive) and 50.7% (inactive). Further, the viability in experiment [1] was 83.9% and 101%. In addition, the inhibition in experiment [2] was 2.36% (inactive). The fold change in experiment [7] (setting [26]) was 0.972 (inactive) and 0.852 (inactive); in experiment [7] (setting [27]), 0.675 and 3.41. Moreover, the cell count in experiment [7] (setting [28]) is 8090 and 11000; in [7] (setting [29]) it was 8320 and 12900. The figures for the z-score in [10] (setting [30]) and in experiment [10] (setting [31]) were 0.432 (inactive) and -0.0296, respectively. For the same compound, the remaining NAD in experiment [25] is 10 nM (inactive). The luciferase signal in experiment [8] is 40 AU (inactive).
